Consider 39 compounds from PubChem BioAssay.

The source made the active and inactive calls.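 The calls were made as follows, unless noted: active = visual image review flags a hit and inhibition of aggregation exceeds 20%; inconclusive = visual hit but inhibition at or below 20%; inactive = no hit on visual image review.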

The first test in a line: inhibitors of TNFa-induced NFkB p65 translocation, primary screen, imaging, HUVEC, MLSMR starter and 10KST1 sets (AID 438;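 active = inhibition above 20% together with a positive visual image hit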;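 also: compound added about 3h40 before a 20 min TNFalpha stimulation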;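 as to inhibition: signal is the nuclear over cytoplasmic p65 intensity ratio per well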). Conditions: HUVEC TNFa-induced p65 nuclear translocation; cell count: measured here: nuclei count (cytotoxicity indicator), at 2.08 µM; inhibition: at 2 µM, stronger effect = higher value, 0% TNFa-plus-vehicle, 100% no-TNFa wells.
By inhibition is commonly meant the change of the read-out against control, counted positive when it falls. Take `Cc1cc(C)c(C#N)c(SCC(=O)Nc2ccc(S(=O)(=O)Nc3onc(C)c3C)cc2)n1`: the cell count worked out at 607 and the inhibition is 2.9% (inactive).
Turning to `CC(C)c1ccc(C(O)c2cnc(C(C)C)n2C)cc1` (stereo unspecified), the inhibition was 6.9% (inactive) and the cell count was found to be 723.
Taken in the same sequence, the figures for `CN1CCN(S(=O)(=O)c2ccc(NC(=O)c3ccc(F)cc3)cc2)CC1` were 0% (inactive) and 624.
Regarding `O=c1c2[nH]c3cccc(Cl)c3c2ncn1CCN1CCCCC1`, the inhibition was -2.8% (inactive) and the cell count came out at 300.
In the case of `COc1ccc(OC)c(C(=O)CSc2nc3ncccc3[nH]2)c1`, the inhibition was 9.5% (inactive) and the cell count is 238.
The matching figures for `O=C(CC(CC(=O)c1ccccc1)C(=O)O)c1ccccc1`: 8.7% (inactive) and 393.
Regarding `CCOc1ccc2nc(Nc3nc4c(c(=O)[nH]3)CCC4)nc(C)c2c1`, the cell count came to 612 and the inhibition is 0.8% (inactive).
For the compound `CCOC(=O)Cn1c(S(=O)(=O)Cc2ccccc2)nc2ccccc21`, the cell count was found to be 811 and the inhibition is 5.5% (inactive).
In the case of `CC(C)NC(=O)Nc1cccs1`, the inhibition is 3% (inactive) and the cell count was found to be 708.
Consider `CC(C)COC(=O)C1[C@H]2C(=O)N(Cc3cccs3)C[C@]23C=C[C@H]1O3` (stereo partly specified), for which the cell count stood at 483 and the inhibition is 3.3% (inactive).
Turning to `CN(C)S(=O)(=O)c1ccc(S(=O)(=O)N(Cc2ccco2)Cc2ccccc2Cl)cc1`, the inhibition was 4% (inactive) and the cell count is 478.
For the compound `COc1cccc(N(C(=O)c2ccco2)C(C(=O)NC2CCCC2)c2ccc(N(C)C)cc2)c1` (stereo unspecified), the inhibition was -1.6% (inactive) and the cell count turned out to be 582.
With `CCOc1ccc(Cn2nnc(C(=O)Nc3ccc(OC)cc3OC)c2N)cc1`, the inhibition is -6.1% (inactive) and the cell count came to 720.
`CC(NC(=O)c1ccc2c(c1)OCO2)C(c1cccs1)N1CCOCC1` (stereo unspecified): the inhibition was -6.6% (inactive) and the cell count worked out at 462.
For `Cn1c(=N)c(S(=O)(=O)c2ccccc2)cc2c(=O)n3ccccc3nc21`, the cell count was 442 and the inhibition was -5.1% (inactive).
In the case of `CCOC(=O)c1c(NC(=O)OC)sc2c1CCC2`, the cell count came to 496 and the inhibition was -0.5% (inactive).
With `CCn1c(SCC(=O)N2c3ccccc3CCc3ccccc32)nc2c1c(=O)n(C)c(=O)n2C`, the inhibition is -3.2% (inactive) and the cell count is 706.
Turning to `COc1cccc(C(=O)Nc2c(C(N)=O)oc3ccccc23)c1`, the inhibition is -14.6% (inactive) and the cell count was 702.
Take `Cc1cc(C(=O)Nc2nnc(C(F)(F)F)s2)no1`: the cell count worked out at 342 and the inhibition was -4.7% (inactive).
The matching figures for `CC(Oc1ccccc1)C(=O)NC1CCN(Cc2ccccc2)CC1` (stereo unspecified): 705 and -5.2% (inactive).
The matching figures for `COC(=O)[C@H](CCSC)NC(=O)Nc1cc(C)ccc1C`: 476 and -7.4% (inactive).
For the compound `COc1ccc(NC(=O)CC2Oc3ccccc3NC2=O)cc1` (stereo unspecified), the inhibition was 8.3% (inactive) and the cell count was 560.
For the compound `Oc1ccc(Nc2nc(-c3ccc(O)cc3)cs2)cc1`, the inhibition is 15.1% (inactive) and the cell count is 277.
The matching figures for `COc1ccc(OC)c(C2CC(=O)NC(SC)=C2C#N)c1` (stereo unspecified): -9.6% (inactive) and 662.
In the case of `COc1ccccc1CC(NC(C)=O)C(=O)NC1CCN(c2nnnn2-c2ccccc2)CC1` (stereo unspecified), the cell count was 761 and the inhibition was -5.5% (inactive).
Taken in the same sequence, the figures for `COc1ccc(-c2nnc(SC(C)C(=O)Nc3nccs3)n2-c2ccccc2)cc1OC` (stereo unspecified) were 548 and -8% (inactive).
Turning to `CC(=O)N1CCN(S(=O)(=O)c2ccc(S(=O)(=O)NCC(C)C)cc2)CC1`, the cell count is 641 and the inhibition was 1.6% (inactive).
Take `CCCN(CCC)CCNS(=O)(=O)c1ccc2c(c1)oc(=O)n2C`: the inhibition is -13.8% (inactive) and the cell count came out at 346.
With `CCOC(=O)C1=C(C)NC(=O)NC1c1ccc(Br)s1` (stereo unspecified), the inhibition was 1.2% (inactive) and the cell count turned out to be 516.
`COc1ccc(CC(=O)Nc2ccc(OC)c(NC(=O)c3ccco3)c2)cc1`: the inhibition was 22% (active) and the cell count was 580.
Consider `Nn1c(SCC(=O)Nc2ccc(S(=O)(=O)N3CCCC3)cc2)nnc1C(F)(F)F`, for which the inhibition was -3.3% (inactive) and the cell count stood at 704.
Taken in the same sequence, the figures for `O=C1C2C3C=CC(C3=C3CCCCC3)C2C(=O)N1c1ccccc1` (stereo unspecified) were -10.1% (inactive) and 512.
Turning to `CCC(=O)Nc1cc(C)c(NC(=O)C23CC4CC(CC(C4)C2)C3)cn1`, the cell count was 391 and the inhibition was 5.2% (inactive).
In the case of `O=C(c1ncc[nH]1)c1ccccc1C(=O)N1CCOCC1`, the inhibition is 15.2% (inactive) and the cell count was found to be 399.
Turning to `CCc1ccc(NC(=O)CS(=O)CC(=O)NC(C)CCc2ccco2)cc1` (stereo unspecified), the cell count is 388 and the inhibition was 0.6% (inactive).
Regarding `N#Cc1nc(COc2ccccc2Cl)oc1N1CCCCCC1`, the inhibition is 1.1% (inactive) and the cell count is 577.
Taken in the same sequence, the figures for `O=C(c1ccco1)N1CCN(c2nc(C(F)(F)F)nc3c2nnn3Cc2ccccc2)CC1` were -2.5% (inactive) and 534.
For `Cc1ccc2c(c1)-c1c(cnn1CC(=O)NC(C)CCc1ccco1)CO2` (stereo unspecified), the cell count is 799 and the inhibition is 4.6% (inactive).
Taken in the same sequence, the figures for `CCC1(CC)C(=O)N(C)C(=O)NC1=NCc1ccccc1` were 512 and -4.7% (inactive).

Another test in a line: reduction of polyQ htt aggregates in cells – imaging, exon1htt(103Q)mCFP cells, high-content imaging, primary screen (AID 483).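 Also: compound exposure lasted 3 days before fixation.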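 As to nuclei count: percent of the per-plate median nuclei count of sample wells.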 Particulars: exon1htt(103Q)mCFP cell line, aggregate imaging, at 2 µM; inhibition of aggregation: stronger effect = higher value; nuclei count: measured here: cell count, toxicity.
As to `Cc1cc(C)c(C#N)c(SCC(=O)Nc2ccc(S(=O)(=O)Nc3onc(C)c3C)cc2)n1`, the inhibition of aggregation is 3.9% (inactive) and the nuclei count was 103%.
As for `CC(C)c1ccc(C(O)c2cnc(C(C)C)n2C)cc1` (stereo unspecified), the inhibition of aggregation was -27.2% (inactive) and the nuclei count turned out to be 50.5%.
In the case of `CN1CCN(S(=O)(=O)c2ccc(NC(=O)c3ccc(F)cc3)cc2)CC1`, the inhibition of aggregation is -2.2% (inactive) and the nuclei count stood at 105%.
Taken in the same sequence, the figures for `O=c1c2[nH]c3cccc(Cl)c3c2ncn1CCN1CCCCC1` were -4.9% (inactive) and 89%.
For `COc1ccc(OC)c(C(=O)CSc2nc3ncccc3[nH]2)c1`, the nuclei count was found to be 113% and the inhibition of aggregation was 16.2% (inactive).
Take `O=C(CC(CC(=O)c1ccccc1)C(=O)O)c1ccccc1`: the inhibition of aggregation is -4.6% (inactive) and the nuclei count is 91.9%.
The matching figures for `CCOc1ccc2nc(Nc3nc4c(c(=O)[nH]3)CCC4)nc(C)c2c1`: -12.1% (inactive) and 112%.
On to `CCOC(=O)Cn1c(S(=O)(=O)Cc2ccccc2)nc2ccccc21`, for which the nuclei count is 110% and the inhibition of aggregation was -22.5% (inactive).
The matching figures for `CC(C)NC(=O)Nc1cccs1`: 104% and 21.6% (inactive).
Turning to `CC(C)COC(=O)C1[C@H]2C(=O)N(Cc3cccs3)C[C@]23C=C[C@H]1O3` (stereo partly specified), the inhibition of aggregation is -2.4% (inactive) and the nuclei count was determined as 97.4%.
On to `CN(C)S(=O)(=O)c1ccc(S(=O)(=O)N(Cc2ccco2)Cc2ccccc2Cl)cc1`, for which the inhibition of aggregation was 0.8% (inactive) and the nuclei count was determined as 98.9%.
In the case of `COc1cccc(N(C(=O)c2ccco2)C(C(=O)NC2CCCC2)c2ccc(N(C)C)cc2)c1` (stereo unspecified), the inhibition of aggregation was -38.4% (inactive) and the nuclei count was determined as 98.6%.
Taken in the same sequence, the figures for `CCOc1ccc(Cn2nnc(C(=O)Nc3ccc(OC)cc3OC)c2N)cc1` were 7.2% (inactive) and 108%.
In the case of `CC(NC(=O)c1ccc2c(c1)OCO2)C(c1cccs1)N1CCOCC1` (stereo unspecified), the inhibition of aggregation was 17.3% (inactive) and the nuclei count is 113%.
Consider `Cn1c(=N)c(S(=O)(=O)c2ccccc2)cc2c(=O)n3ccccc3nc21`, for which the nuclei count came to 114% and the inhibition of aggregation is -1.9% (inactive).
Taken in the same sequence, the figures for `CCOC(=O)c1c(NC(=O)OC)sc2c1CCC2` were 82.8% and 9.3% (inactive).
For the compound `CCn1c(SCC(=O)N2c3ccccc3CCc3ccccc32)nc2c1c(=O)n(C)c(=O)n2C`, the inhibition of aggregation was 25.6% (inactive) and the nuclei count is 80.2%.
On to `COc1cccc(C(=O)Nc2c(C(N)=O)oc3ccccc23)c1`, for which the inhibition of aggregation is 28.5% (inactive) and the nuclei count turned out to be 89.2%.
Consider `Cc1cc(C(=O)Nc2nnc(C(F)(F)F)s2)no1`, for which the nuclei count worked out at 98% and the inhibition of aggregation was -8% (inactive).
Turning to `CC(Oc1ccccc1)C(=O)NC1CCN(Cc2ccccc2)CC1` (stereo unspecified), the inhibition of aggregation was 2.1% (inactive) and the nuclei count is 108%.
Taken in the same sequence, the figures for `COC(=O)[C@H](CCSC)NC(=O)Nc1cc(C)ccc1C` were 7.6% (inactive) and 90.6%.
Regarding `COc1ccc(NC(=O)CC2Oc3ccccc3NC2=O)cc1` (stereo unspecified), the nuclei count was 92.4% and the inhibition of aggregation was -0.3% (inactive).
Turning to `Oc1ccc(Nc2nc(-c3ccc(O)cc3)cs2)cc1`, the nuclei count came to 71.8% and the inhibition of aggregation was 18.9% (inactive).
Take `COc1ccc(OC)c(C2CC(=O)NC(SC)=C2C#N)c1` (stereo unspecified): the inhibition of aggregation was -13.5% (inactive) and the nuclei count amounted to 114%.
For `COc1ccccc1CC(NC(C)=O)C(=O)NC1CCN(c2nnnn2-c2ccccc2)CC1` (stereo unspecified), the nuclei count stood at 63.6% and the inhibition of aggregation was -29.5% (inactive).
As to `COc1ccc(-c2nnc(SC(C)C(=O)Nc3nccs3)n2-c2ccccc2)cc1OC` (stereo unspecified), the inhibition of aggregation is 2.8% (inactive) and the nuclei count is 82.2%.
As to `CC(=O)N1CCN(S(=O)(=O)c2ccc(S(=O)(=O)NCC(C)C)cc2)CC1`, the inhibition of aggregation is 5.2% (inactive) and the nuclei count worked out at 102%.
The matching figures for `CCCN(CCC)CCNS(=O)(=O)c1ccc2c(c1)oc(=O)n2C`: -2.5% (inactive) and 77.3%.
For `CCOC(=O)C1=C(C)NC(=O)NC1c1ccc(Br)s1` (stereo unspecified), the nuclei count turned out to be 105% and the inhibition of aggregation was 5.5% (inactive).
For `COc1ccc(CC(=O)Nc2ccc(OC)c(NC(=O)c3ccco3)c2)cc1`, the nuclei count amounted to 99.6% and the inhibition of aggregation was 4% (inactive).
As for `Nn1c(SCC(=O)Nc2ccc(S(=O)(=O)N3CCCC3)cc2)nnc1C(F)(F)F`, the inhibition of aggregation is -7% (inactive) and the nuclei count came to 104%.
Taken in the same sequence, the figures for `O=C1C2C3C=CC(C3=C3CCCCC3)C2C(=O)N1c1ccccc1` (stereo unspecified) were 3.7% (inactive) and 104%.
On to `CCC(=O)Nc1cc(C)c(NC(=O)C23CC4CC(CC(C4)C2)C3)cn1`, for which the nuclei count came to 98.8% and the inhibition of aggregation was 1% (inactive).
Take `O=C(c1ncc[nH]1)c1ccccc1C(=O)N1CCOCC1`: the inhibition of aggregation was 27.9% (inactive) and the nuclei count turned out to be 111%.
Take `CCc1ccc(NC(=O)CS(=O)CC(=O)NC(C)CCc2ccco2)cc1` (stereo unspecified): the inhibition of aggregation was 18.9% (inactive) and the nuclei count was determined as 94.8%.
As for `N#Cc1nc(COc2ccccc2Cl)oc1N1CCCCCC1`, the inhibition of aggregation is -17.4% (inactive) and the nuclei count stood at 92.6%.
On to `O=C(c1ccco1)N1CCN(c2nc(C(F)(F)F)nc3c2nnn3Cc2ccccc2)CC1`, for which the nuclei count came to 87.1% and the inhibition of aggregation is -6.6% (inactive).
As to `Cc1ccc2c(c1)-c1c(cnn1CC(=O)NC(C)CCc1ccco1)CO2` (stereo unspecified), the inhibition of aggregation was -8% (inactive) and the nuclei count was 119%.
With `CCC1(CC)C(=O)N(C)C(=O)NC1=NCc1ccccc1`, the inhibition of aggregation is -9.9% (inactive) and the nuclei count was determined as 107%.
